Among the data in PubChem BioAssay (Tox21) are Potency and outcome values, retold here.

Test [1] is described as follows: qHTS assay for small molecules that induce genotoxicity in human embryonic kidney cells expressing luciferase-tagged ATAD5 (AID 651632). Also: nearly all actives have a fitted effect of over 15% in size. Put shortly:
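Quantitative HTS in HEK293T expressing luciferase-tagged ATAD5, whose levels rise upon DNA damage. Exposure ran 16 hr at 37C and 5% CO2, with luminescence read 30 min after Amplite addition at room temperature.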
Background: In qHTS, concentration-response curves come from the screen itself.

A short description of test [2]: qHTS assay for small molecule agonists of the p53 signaling pathway - cell viability (AID 651633; calls by dose curve; also: nearly all actives have a fitted effect of over 30% in size; also: potency is read from the fitted curve at half-maximal effect). Put shortly:
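Viability counter-read: CellTiter-Glo luminescence (30 min, room temperature) in the same p53RE-bla plates. These plates had been exposed to compounds for 16 h at 37 C.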

A short description of test [3]: qHTS assay for small molecules that induce genotoxicity in human embryonic kidney cells expressing luciferase-tagged ATAD5 - cell viability (AID 651634; calls by dose curve; also: nearly all actives have a fitted effect of over 25% in size; also: potency is read from the fitted curve at half-maximal effect). In short, it runs like this: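 After 15.5 hr incubation with compound at 37C, 5% CO2, HEK293T ATAD5-luciferase cells received CellTiter-Fluor reagent; fluorescence intensity was quantified following 30 min at 37C.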

Test [4] can be described thus: qHTS assay for small molecule disruptors of the mitochondrial membrane potential - cell viability (AID 720634; calls by dose curve;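 also: human HepG2 liver cancer cells; nearly all actives have a fitted effect of over 20% in size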). Put shortly: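 ATP-based luminescent viability readout (CellTiter-Glo, 30 min, room temperature) in HepG2 cells multiplexed with the m-MPI membrane potential dye; compound exposure lasted 1 hr at 37 C.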
The nature of test [5]: qHTS assay for small molecule disruptors of the mitochondrial membrane potential (AID 720635). Also: potency is read from the fitted curve at half-maximal effect. Put shortly: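 Mitochondrial membrane potential tracked with Mito-MPS dye, red aggregates (ex 540/em 590 nm) against green monomers (ex 490/em 535 nm). Compound treatment 1 hr at 37C, dye 30 min in HepG2.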
Test [6] can be described thus: qHTS assay to test for compound auto fluorescence at 590 nm (red) in HepG2 cells (AID 720674). Put shortly: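 We screened compounds on adherent HepG2 cells, incubating them for an hour at 37 C in 5% CO2 before reading emission at 590 nm under 540 nm excitation; values reflect equivalence to Rose Bengal sodium fluorescence.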
Test [7] is described as follows: qHTS assay to test for compound auto fluorescence at 460 nm (blue) in HEK293 cells (AID 720678). Put shortly: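 After cell attachment (4-5 hr, 37C), compounds were pinned onto HEK293 monolayers in 10% dialyzed FBS medium. The blue channel (405/460 nm) was read following overnight culture. Equivalency was calculated against triamterene.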
The nature of test [8]: qHTS assay to test for compound auto fluorescence at 590 nm (red) in HEK293 cells (AID 720679). Put shortly:
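Plates of HEK293 cells (10% dialyzed FBS) are treated with 23 nL compound or DMSO vehicle after a 4-5 hr attachment period, incubated overnight at 37C, and read for red fluorescence at 540/590nm.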

A short description of test [9]: qHTS assay to test for compound auto fluorescence at 535 nm (green) in HEK293 cells (AID 720680).
Test [10] is described as follows: qHTS assay to test for compound auto fluorescence at 460 nm (blue) in HEK293 cell free culture (AID 720681). In short, it runs like this:
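Blue fluorescence (Ex 405/Em 460 nm, triamterene-equivalent) was read immediately after pin transfer of compound or DMSO into medium (DMEM, 10% FBS) without cells.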

Test [11] can be described thus: qHTS assay to test for compound auto fluorescence at 535 nm (green) in HEK293 cell free culture (AID 720682). Put shortly:
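Using fluorescein as calibrant, autofluorescence was quantified at 485/535 nm in cell-free DMEM containing 10% FBS after pintool addition of compound or vehicle.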

Test [12] can be described thus: qHTS assay to test for compound auto fluorescence at 590 nm (red) in HEK293 cell free culture (AID 720683). In short, it runs like this:
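Red-channel autofluorescence of compounds in culture medium (DMEM, 10% FBS), no cells, measured at 540/590 nm. Rose Bengal sodium is the reference fluorophore for equivalence.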

A short description of test [13]: qHTS assay to test for compound auto fluorescence at 590 nm (red) in HepG2 cell free culture (AID 720684). In short, it runs like this: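 No cells present: MEM + 10% FBS only. Compound pinned in, red label read (540/590 nm). Activity = fluorescence equivalent to Rose Bengal sodium.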
Test [14] in a line: qHTS assay to test for compound auto fluorescence at 460 nm (blue) in HepG2 cell free culture (AID 720685). Put shortly:
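Cell-free plates of MEM plus 10% FBS received 23 nL compound or DMSO vehicle; blue-channel (405/460 nm) intensity scored against triamterene as reference fluorophore.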

A short description of test [15]: qHTS assay to test for compound auto fluorescence at 535 nm (green) in HepG2 cell free culture (AID 720686).
Test [16] can be described thus: qHTS assay to test for compound auto fluorescence at 460 nm (blue) in HepG2 cells (AID 720687). In short, it runs like this:
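Blue-channel autofluorescence (Ex/Em 405/460 nm, triamterene-equivalent) was measured after 1 hr compound exposure at 37 C, 5% CO2. Cells were HepG2, plated overnight at 37 C in MEM plus 10% FBS.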

A short description of test [17]: qHTS assay to test for compound auto fluorescence at 535 nm (green) in HepG2 cells (AID 720675).
The target of test [18] is Glucocorticoid receptor (Homo sapiens) (UniProt P04150). The test can be described thus: qHTS assay to identify small molecule antagonists of the glucocorticoid receptor (GR) signaling pathway (AID 720692; active = well fitted inhibition curve with a large enough effect in the signal ratio in the repeat runs, not every such curve was filed as active; the % refers to the signal ratio; also: potency is read from the fitted curve at half-maximal effect). In short, it runs like this: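 Quantitative HTS in antagonist format: HeLa cells expressing endogenous GR and a stably integrated GRE-bla reporter, stimulated with 5 nM dexamethasone (final) alongside test compounds for 18 h.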

Test [19] shares this target. The test can be described thus: qHTS assay to identify small molecule agonists of the glucocorticoid receptor (GR) signaling pathway (AID 720691; active = well fitted activation curve with a large enough effect in the signal ratio in the repeat runs, not every such curve was filed as active; the % refers to the signal ratio; also: potency is read from the fitted curve at half-maximal effect). The note with it: GR-bla HeLa, beta-lactamase reporter ratio, 18 h; activation: at 62.4 µM (top of the series). Put shortly:
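Cells: GR-bla HeLa, endogenous GR with stably integrated GRE-beta-lactamase reporter. Treatment 18 h, 37 C, compounds delivered in DMSO. Detection via LiveBLAzer B/G FRET substrate, 2 h RT, fluorescence intensity.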

Several values for one entry are separate records, joined by “and”; a condition that tells them apart may be missing. Identical values can stand only once. Records with an inconclusive call do not appear. More than one record can exist for a structure, and the calls need not agree. Activity calls are given as the source filed them. Unless noted, calls follow the shape of the dose curve; as a rule, active = well fitted curve in the direction sought with a large enough effect in the repeat runs; inconclusive = weak or mixed curves; inactive = no such curve, though single readings can be large; an effect the other way counts as inactive or inconclusive.

Glucocorticoid receptor (Homo sapiens), sequence (P04150 whole entry, looked up): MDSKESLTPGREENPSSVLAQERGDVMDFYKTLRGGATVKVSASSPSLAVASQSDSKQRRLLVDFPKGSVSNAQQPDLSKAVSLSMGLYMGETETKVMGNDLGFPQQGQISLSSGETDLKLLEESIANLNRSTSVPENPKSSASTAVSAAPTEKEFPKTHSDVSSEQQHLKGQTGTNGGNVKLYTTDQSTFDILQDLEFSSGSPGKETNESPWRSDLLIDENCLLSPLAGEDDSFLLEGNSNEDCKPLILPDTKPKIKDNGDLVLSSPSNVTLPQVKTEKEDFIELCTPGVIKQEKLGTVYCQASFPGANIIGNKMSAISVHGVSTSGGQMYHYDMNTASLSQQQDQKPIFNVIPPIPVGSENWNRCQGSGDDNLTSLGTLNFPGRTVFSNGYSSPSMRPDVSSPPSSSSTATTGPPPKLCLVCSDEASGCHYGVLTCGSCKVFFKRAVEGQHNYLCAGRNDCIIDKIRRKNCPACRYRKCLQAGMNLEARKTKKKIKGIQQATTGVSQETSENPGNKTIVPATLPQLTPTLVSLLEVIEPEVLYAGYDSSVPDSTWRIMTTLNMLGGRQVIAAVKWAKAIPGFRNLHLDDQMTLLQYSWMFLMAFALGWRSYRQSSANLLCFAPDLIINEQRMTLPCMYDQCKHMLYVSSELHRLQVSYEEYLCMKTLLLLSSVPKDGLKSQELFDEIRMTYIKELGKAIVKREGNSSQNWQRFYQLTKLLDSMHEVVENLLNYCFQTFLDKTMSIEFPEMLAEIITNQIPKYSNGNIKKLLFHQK

As for `CO[C@H]1C[C@@H]2CC[C@@H](C)[C@@](O)(O2)C(=O)C(=O)N2CCCC[C@H]2C(=O)O[C@H]([C@H](C)C[C@@H]2CC[C@@H](O)[C@H](OC)C2)CC(=O)[C@H](C)C=C(C)[C@@H](O)[C@@H](OC)C(=O)[C@H](C)C[C@H](C)/C=C/C=CC=C1C`, the Potency result in test [1], in [4], in test [7], in [10], in test [14] and in [15] was “inactive” throughout. For the same compound, the Potency entry in test [16] was “inactive”. Further, the Potency in [2] was 21.1 µM (active) and 23.7 µM (active); in [3], 29.8 µM (active) and 26.6 µM (active); in test [5] it was 17.6 µM (active) and 19.7 µM (active). The call in [6], in [8], in test [9], in test [11], in [12] and in test [13] was inactive.
As to `CN1CC[C@H](c2c(O)cc(O)c3c(=O)cc(-c4ccccc4Cl)oc23)[C@H](O)C1`, the Potency entry in [1], in test [2], in [3], in [4], in test [17] and in [7] was “inactive” in each case. Also, the Potency result in [10], in [14], in test [15] and in test [16] was “inactive” throughout. Also, the compound was called inactive in test [6], in test [8], in [9], in test [11], in test [12] and in [13]. Also, in test [18], the Potency was 0.674 µM (active).
Consider `C/C(=C(/CCO)SSCC1CCCO1)N(C=O)Cc1cnc(C)nc1N` (configuration not stated), for which the Potency entry in test [1], in test [2], in test [3], in test [4], in test [5] and in [17] was “inactive” in each case. The Potency entry in test [7], in test [10], in [14], in test [15], in test [16] and in test [18] was “inactive” in each case. The compound was called inactive in test [6], in test [8], in test [9], in test [11], in test [12] and in test [13]. The Potency entry in [19] was “inactive and 21.3 µM (active)”.
Take `Cc1cc(N)c2ccccc2[n+]1CCCCCCCCCC[n+]1c(C)cc(N)c2ccccc21`: the Potency result in test [1], in [2], in test [3], in test [4], in test [5] and in test [17] was “inactive” each time. The Potency result in [7], in [10], in test [14], in [15], in test [16] and in test [19] was “inactive” in each case. Further, the call in test [6], in test [8], in [9], in [11], in test [12] and in [13] was inactive.
With `CN(C)CCOc1ccc(/C(=C(/CCCl)c2ccccc2)c2ccccc2)cc1`, the Potency result in test [1], in [3], in test [4], in [17], in test [7] and in test [10] was “inactive” each time. Moreover, the Potency entry in [14], in [15] and in test [16] was “inactive” throughout. In addition, the Potency in test [2] was 57.2 µM (active). Besides, the outcome in [6], in test [8], in [9], in [11] and in test [12] was inactive.
On to `N[C@@H](Cc1ccc(O)c(O)c1)C(=O)O`, for which the Potency result in test [1], in test [2], in test [3], in [4], in [17] and in test [7] was “inactive” throughout. The Potency result in [10], in [14], in test [15], in test [16] and in [19] was “inactive” each time. Also, the call in test [6], in test [8], in [9], in test [11], in [12] and in test [13] was inactive.
